The results in this text go back to ChEMBL document CHEMBL1201862, “PubChem BioAssay data set” (2004).

Molecules are shown by their SMILES. About 2,100 (0.53%) of roughly 400,000 compounds were called active. Inconclusive results (about 14%) are left out. No rule for the calls is given here. Only a selection was taken, and actives are over-represented in it overall.

Chain of Ataxin-2 (Homo sapiens) (Q99700 whole entry): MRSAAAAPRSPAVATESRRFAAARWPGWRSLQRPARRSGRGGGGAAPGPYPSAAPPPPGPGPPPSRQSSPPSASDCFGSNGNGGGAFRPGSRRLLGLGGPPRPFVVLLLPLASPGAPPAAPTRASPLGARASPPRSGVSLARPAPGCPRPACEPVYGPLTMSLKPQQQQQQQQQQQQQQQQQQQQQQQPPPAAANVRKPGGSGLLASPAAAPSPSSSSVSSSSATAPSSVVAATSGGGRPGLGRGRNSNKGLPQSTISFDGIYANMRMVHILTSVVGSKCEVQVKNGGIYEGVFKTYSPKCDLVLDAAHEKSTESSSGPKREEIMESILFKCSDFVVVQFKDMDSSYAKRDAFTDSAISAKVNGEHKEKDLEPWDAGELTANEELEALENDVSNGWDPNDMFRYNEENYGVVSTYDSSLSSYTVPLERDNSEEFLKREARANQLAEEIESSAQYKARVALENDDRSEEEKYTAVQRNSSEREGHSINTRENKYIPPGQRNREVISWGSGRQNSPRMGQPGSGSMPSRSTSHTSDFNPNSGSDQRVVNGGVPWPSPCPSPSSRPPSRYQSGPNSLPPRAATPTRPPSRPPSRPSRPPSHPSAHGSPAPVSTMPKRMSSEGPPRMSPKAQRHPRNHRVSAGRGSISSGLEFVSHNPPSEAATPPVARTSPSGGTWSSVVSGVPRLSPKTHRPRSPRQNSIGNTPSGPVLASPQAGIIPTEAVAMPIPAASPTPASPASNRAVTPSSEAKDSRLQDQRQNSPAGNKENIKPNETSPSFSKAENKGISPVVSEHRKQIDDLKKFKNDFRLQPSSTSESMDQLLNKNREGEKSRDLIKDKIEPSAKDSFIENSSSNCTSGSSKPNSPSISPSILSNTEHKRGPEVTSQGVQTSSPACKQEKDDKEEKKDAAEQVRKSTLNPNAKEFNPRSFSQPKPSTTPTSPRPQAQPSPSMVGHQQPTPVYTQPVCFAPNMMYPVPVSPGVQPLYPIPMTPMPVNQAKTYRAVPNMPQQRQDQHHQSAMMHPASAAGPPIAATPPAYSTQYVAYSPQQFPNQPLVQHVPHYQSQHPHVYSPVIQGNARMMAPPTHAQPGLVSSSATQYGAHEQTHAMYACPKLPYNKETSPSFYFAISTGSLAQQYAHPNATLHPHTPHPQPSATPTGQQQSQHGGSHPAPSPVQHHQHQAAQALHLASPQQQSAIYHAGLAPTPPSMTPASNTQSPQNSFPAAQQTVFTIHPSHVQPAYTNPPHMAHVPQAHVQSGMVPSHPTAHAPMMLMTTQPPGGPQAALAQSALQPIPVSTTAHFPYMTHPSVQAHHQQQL

The assay has as its target Ataxin-2 (Homo sapiens) (UniProt Q99700). Kind of assay: qHTS for Inhibitors of ATXN expression. Format: functional. A general note: Quantitative high-throughput screening tests each substance at several concentrations.
For `CCOC(=O)CC1(C)c2nc(NC(C)=O)sc2Cc2sc(NC(C)=O)nc21`, the Potency entry was “inactive”.

In the case of `CCN(CC)CCCNc1oc(/C=C/c2ccccc2)nc1C#N`, the Potency result was “inactive”.

Turning to `CCOC(=O)N/N=C/c1cn(CCCOc2ccc(C)cc2)c2ccccc12`, the Potency entry was “inactive”.

For the molecule `COCC(=O)Nc1nc2n(n1)C(c1ccccc1)CC(c1ccc(OC)cc1)N2` (stereo not drawn), the Potency result is “inactive”.

On to `CCCCCCSc1cc(-c2nc3cnccn3c2NCCCC)ccc1OC`, for which the Potency entry was “inactive”.

In the case of `Cc1cc(Cl)n2c(nc3ccccc32)c1C#N`, the Potency entry was “inactive”.

Take `C=CC[C@H](CC(=O)N(CCO)Cc1ccccc1)C(=O)NC[C@@H](OC(=O)[C@@H](CC=C)Cc1ccc(F)cc1)c1ccccc1`: the Potency was 28.2 µM (active).

Regarding `CCN(CC)c1ccc(C(=O)N/N=C/c2ccc(N3CCOCC3)cc2)cc1`, the Potency result was “inactive”.

Regarding `O=C(Nc1ccc(F)cc1)c1cccnc1NCCc1ccccc1`, the Potency result was “inactive”.

Consider `O=C1/C(=C\c2cccc(O)c2O)SC(=S)N1Cc1ccccc1`, for which the Potency is 31.6 µM (active).

In the case of `COCC(C)n1c(SCc2nc(O)c3ccccc3n2)nc2ccccc2c1=O` (stereo not drawn), the Potency result is “inactive”.

As to `COc1ccc(-n2cc(C(=O)c3ccccc3O)cn2)cc1`, the Potency result is “inactive”.

Turning to `Cc1ccc2[nH]c(SCC(=O)c3ccc(O)cc3O)nc2c1`, the Potency result was “inactive”.

Regarding `CCCCN1C(C(=O)Nc2ncccn2)=C(O)c2ccccc2S1(=O)=O`, the Potency result is “inactive”.

On to `O=C(C1CCCCC1)N1C[C@@H](n2cc(-c3ccc(F)cc3)nn2)[C@H](O)C[C@@H]1c1ccc(Cl)cc1`, for which the Potency was 22.4 µM (active).

With `CCCn1nc(NC(=O)c2cccs2)c2cc3cc(C)ccc3nc21`, the Potency result is “inactive”.

As for `COc1ccccc1/C=C/C(=O)OCC(=O)NCc1ccc2c(c1)OCO2`, the Potency result was “inactive”.

As to `Cc1c(-c2ccc(Cl)cc2)c(=O)oc2c(CN3CCCC3)c(O)ccc12`, the Potency result is “inactive”.

Take `CCOc1ccc(C2C(C#N)=C(N)Oc3cc(O)ccc32)cc1OCC` (stereo not drawn): the Potency result was “inactive”.

On to `COc1ccc(-n2c(N)c(C(=O)NCC3CCCO3)c3nc4ccccc4nc32)c(OC)c1` (stereo not drawn), for which the Potency entry is “inactive”.

Regarding `O=C(Nc1ccc2c(c1)OCCO2)c1cccnc1Oc1ccc(Cl)cc1`, the Potency result is “inactive”.

For `CCOc1ccc2nc(N3C(=O)/C(=C/c4ccc(Cl)cc4)NC3=S)sc2c1`, the Potency result was “inactive”.

As for `O=c1oc2c(CN3CCCCC3)c(O)ccc2cc1-c1nc2ccccc2[nH]1`, the Potency result is “inactive”.

As to `COc1ccc(S(=O)(=O)N2CCOCC2)cc1NC(=O)COc1cccnc1[N+](=O)[O-]`, the Potency result is “inactive”.

With `CCOc1cccc(/C=N/NC(=O)c2cc(-c3cccn3C)[nH]n2)c1O`, the Potency entry was “inactive”.

In the case of `COc1ccc(CCC(C)NCc2ccc(F)cc2)cc1` (stereo not drawn), the Potency result is “inactive”.

With `Cc1ccc(C2=NN=C(c3ccccc3)c3ncccc3N2)cc1`, the Potency entry is “inactive”.

For the molecule `Cc1cc(OCC(=O)N2CCC(O)(c3ccc(Cl)cc3)CC2)c2c(C)cc(=O)oc2c1`, the Potency result is “inactive”.

For the molecule `NNC(=O)c1oc2nc(-c3ccccc3)cc(-c3ccco3)c2c1N`, the Potency result is “inactive”.

For the molecule `CCCc1nc2c3ccccc3ccn2c1Cc1ccccc1`, the Potency is 22.4 µM (active).

For `COc1cccc(NC(=O)Cn2cc(C(=O)C3CCCCC3)c3ccccc32)c1`, the Potency is 39.8 µM (active).

With `COc1cc(C(CCN2CCCC2)c2c(OC)cc(OC)c3c(-c4ccccc4)cc(=O)oc23)cc(OC)c1OC` (stereo not drawn), the Potency was 22.4 µM (active).

Take `CCC1CN(C(=O)NCc2ccc(F)cc2)c2ccccc2O1` (stereo not drawn): the Potency result was “inactive”.

Take `COC(=O)c1ccsc1NC(=O)c1cccc(OC)c1`: the Potency result was “inactive”.

On to `Cc1ccc(S(=O)(=O)NCCNc2ccc(Br)c(C)c2)cc1`, for which the Potency result was “inactive”.

Consider `O=C(/C(=C/c1ccc(Cl)cc1)c1nc2ccccc2[nH]1)c1ccccc1`, for which the Potency was 39.8 µM (active).

As for `NCCCCCCNS(=O)(=O)c1cccc2c(Cl)cccc12`, the Potency was 39.8 µM (active).

As for `CN(C)CCNc1nc2sc3c(c2c(=O)n1CCc1ccccc1)CCCCC3`, the Potency was 22.4 µM (active).

Regarding `COc1cc(C(=O)NCC(c2ccco2)N2CCCC2)ccc1OCc1ccc(Cl)cc1Cl` (stereo not drawn), the Potency was 35.5 µM (active).

For `CCN1CCN(c2cc(C)c3cc(NC(=O)CCC(=O)Nc4ccc(OC)cc4OC)ccc3n2)CC1`, the Potency entry was “inactive”.

In the case of `COc1ccc(CC(=O)Nc2ccc(S(=O)(=O)N3CCN(C)CC3)cc2)cc1`, the Potency entry was “inactive”.

Take `CC(C)c1ccc(S(=O)(=O)N2CCN(C(=O)C3CCCC3)CC2)cc1`: the Potency result is “inactive”.

Regarding `Cc1ccc(Cl)cc1N1CCN(C(=O)Cc2csc(Nc3nc(S)nc4ccccc34)n2)CC1`, the Potency result was “inactive”.

Regarding `CCN(Cc1ccc(OC)c(F)c1)C(=O)/C=C/c1ccc(S(=O)(=O)N2CCOCC2)cc1`, the Potency entry is “inactive”.

For `Oc1ccc(CN2CCc3ccccc3C2)c2cccnc12`, the Potency was 7.94 µM (active).

Consider `O=C(NCc1ccccc1)c1cnc2ccccc2c1O`, for which the Potency result was “inactive”.

As for `CCOc1ccccc1C(=O)NC(C(=O)NCc1ccc(F)cc1)C(C)C` (stereo not drawn), the Potency result was “inactive”.

Turning to `O=C(CSc1ccccc1)NCCc1ccc(F)cc1`, the Potency result is “inactive”.

Turning to `CN(C)CC1CC/C(=C\c2ccc(O)cc2)C1=O` (stereo not drawn), the Potency was 39.8 µM (active).

As to `CN1CCN(C(=O)/C=C/c2ccc([N+](=O)[O-])o2)CC1`, the Potency was 8.91 µM (active).

With `Cc1ccc2nc(N(CCCN(C)C)C(=O)c3ccc4c(c3)CCCC4)sc2c1`, the Potency is 39.8 µM (active).

Take `Cc1ccc(C2=NN(C(=O)CCl)C(c3cccs3)C2)o1` (stereo not drawn): the Potency is 9.47 µM (active).

Take `O=C(Cc1nc2ccccc2[nH]1)c1ccc(Cl)cc1`: the Potency entry is “inactive”.

As to `COc1ccc(Cn2c(C(=O)O)c(CNCCc3ccco3)c3ccc(C)cc32)cc1`, the Potency is 31.6 µM (active).

With `Cc1ccccc1C1(CC(=O)N2CCCC2c2nccs2)CC(=O)N(C2CCCC2)C1=O` (stereo not drawn), the Potency entry is “inactive”.

Regarding `CCN1C=C(C(=O)OC)C(c2cccc(OC)c2OC)C(C(=O)OC)=C1`, the Potency result is “inactive”.

For the molecule `C=CCn1c2ccccc2c(=O)c2cc(C#CC[C@@H](C)O)ccc21`, the Potency result is “inactive”.

Regarding `Cc1cccc(C(=O)N[C@H](C(=O)Nc2ccc(S(=O)(=O)NC3=NCCCCC3)cc2)C(C)C)c1`, the Potency entry was “inactive”.

Take `CCC(C(=O)Nc1cc(OC)cc(OC)c1)n1nc(-c2ccc(C)c(C)c2)ccc1=O` (stereo not drawn): the Potency was 25.1 µM (active).

With `COCc1cc(C)nc2sc(C(=O)Nc3ccccc3C)c(N)c12`, the Potency entry is “inactive”.

As to `CN(/N=C/c1ccc(O)cc1O)c1nc(-c2ccccc2)cc(-c2ccccc2)n1`, the Potency was 25.1 µM (active).

Turning to `CCOc1ccc(CCNC(=O)C2CC(=O)N(Cc3ccc(OC)cc3)C2)cc1OCC` (stereo not drawn), the Potency result is “inactive”.

As to `COc1ccc(-c2ccc3c(N)c(C(=O)Nc4cc(F)ccc4C)sc3n2)cc1`, the Potency result is “inactive”.

On to `CCOC(=O)N(C)[C@H]1C[C@H]2c3[nH]c4ccccc4c3CCN2C[C@H]1[C@H](C)O`, for which the Potency result was “inactive”.

As for `COc1ccccc1Nc1c2ccccc2nc2ccccc12`, the Potency entry was “inactive”.

Regarding `S=C(Nc1ccccc1)Nc1ccc2c[nH]nc2c1`, the Potency entry was “inactive”.

In the case of `O=c1c2ccccc2[nH]c(=S)n1Cc1ccc2c(c1)OCO2`, the Potency entry is “inactive”.

Consider `Oc1nc2c(O)ncnc2nc1-c1ccccc1`, for which the Potency result was “inactive”.

In the case of `CN(C)c1ccc2c(O)ccnc2c1`, the Potency result is “inactive”.

For the molecule `CCCn1c(=N)c(C(=O)NCc2cccnc2)cc2c(=O)n3ccccc3nc21`, the Potency result is “inactive”.

With `Cc1c(C(=O)Nc2nc3ccccc3[nH]2)oc2ccccc12`, the Potency is 39.8 µM (active).

In the case of `O=C(NCc1ccccc1)C(=O)NCC1OCCN1S(=O)(=O)c1ccc2c(c1)OCCO2` (stereo not drawn), the Potency result was “inactive”.

Regarding `CC(NC(=O)/C(C#N)=C/c1ccc(OCC(=O)O)cc1)c1ccccc1` (stereo not drawn), the Potency entry was “inactive”.

On to `CN(NC(=O)COc1ccccc1)C1=NS(=O)(=O)c2ccccc21`, for which the Potency entry was “inactive”.

For `O=C(Cn1ncc(Cl)c(Cl)c1=O)NC1CCCCC1`, the Potency was 28.2 µM (active).

In the case of `Cc1cc(N(C)Cc2ccccc2)nc2cc(O)ccc12`, the Potency result was “inactive”.

`CCOc1ccccc1N(CC)C(=O)Cn1ncc2c1-c1ccccc1OC2`: the Potency was 39.8 µM (active).

For the molecule `C/C(CC1CC2=C(CC1(C)C)C(C)(C)CCC2)=N\NC(N)=S` (stereo not drawn), the Potency was 35.5 µM (active).

As for `CCOC(=O)C1=C(N)Oc2cc(O)ccc2C1c1ccc(F)cc1F` (stereo not drawn), the Potency result was “inactive”.

Take `O=C(CSc1nnc2ccccn12)Nc1ccc(S(=O)(=O)N2CCOCC2)cc1`: the Potency entry was “inactive”.

As to `COc1cccc(/C=C/c2ccc3cccc(O)c3n2)c1OC`, the Potency result is “inactive”.

For the molecule `S=C(c1ccc(-c2ccc(Br)cc2)o1)N1CCCCC1`, the Potency entry was “inactive”.

As for `CC(=O)Nc1ccc(S(=O)(=O)Nc2nc(C)cc(-n3nc(C)cc3C)n2)cc1`, the Potency result is “inactive”.

Turning to `Nc1[nH]c(C(=O)c2ccccc2)c(-c2ccc(F)cc2)c1C(=O)NCCc1c[nH]c2ccccc12`, the Potency was 39.8 µM (active).

As to `O=[N+]([O-])c1cccc(NC(=S)N2CCOCC2)c1`, the Potency result was “inactive”.

Regarding `CCCCCCCCN1C(=O)[C@H](CC(=O)NCCC(C)C)C[C@@]2(C(=O)OCC)CCCC=C12`, the Potency was 39.8 µM (active).

Regarding `COc1ccc(-c2cc(=O)oc3c(C)c(O)c(CN(C)C)cc23)cc1`, the Potency result was “inactive”.

For the molecule `O=C(COC(=O)c1cncc(Br)c1)NCc1cccs1`, the Potency entry is “inactive”.

For `CCN(C(=O)COC(=O)c1cccc(S(=O)(=O)N(C)C)c1)c1c(N)n(Cc2ccccc2)c(=O)[nH]c1=O`, the Potency result is “inactive”.

Take `Cc1ccc(CNC(=O)c2cc3c(=O)n4ccccc4nc3n(CC3CCCO3)c2=N)cc1` (stereo not drawn): the Potency result was “inactive”.

With `Cc1c(C)c2ccc(O[C@@H]3O[C@H](CO)[C@@H](O)[C@H](O)[C@H]3O)c(C)c2oc1=O`, the Potency entry was “inactive”.

Turning to `CCOC(=O)N1CCN(C(=O)c2cc3cc(C)ccc3[nH]2)CC1`, the Potency result is “inactive”.

As for `CCCCn1c(NC(=O)c2ccco2)c(S(=O)(=O)c2ccc(C)cc2)c2nc3ccccc3nc21`, the Potency result is “inactive”.

For `COc1ccc(CCNC(=O)Cc2c(C)c3ccc(O)c(C)c3oc2=O)cc1OC`, the Potency entry was “inactive”.

Turning to `O=C(NCCCN1CCOCC1)/C(=C/c1cccnc1)NC(=O)c1ccccc1`, the Potency entry was “inactive”.

Turning to `OCCNc1c2ccccc2nc2ccccc12`, the Potency entry was “inactive”.

On to `COc1cccc2sc3cc(NCc4ccc(C)o4)ccc3c(=O)c12`, for which the Potency result is “inactive”.

Turning to `COc1ccc(N(C(=O)c2cnccn2)C(C(=O)NCc2ccccc2)c2ccc(O)cc2)cc1` (stereo not drawn), the Potency entry was “inactive”.
